# Laboratory results reported in publication PMC5540273 (PLoS ONE, 2017).
# Where “and” joins values, the source holds several entries; their conditions need not be identical. Equal values may be shown once. Read-outs that look alike come from different tables or passages of the source.
# What was measured:
# [1] = test system: T1, ERK4; conditions: concentration: 1 μM, replicates: in singlicate; n = 1
# T1 construct: gene MAPK4
# [2] = test system: T2, ERK5; conditions: concentration: 1 μM, replicates: in singlicate; n = 1
# T2 construct: gene MAPK7
# [3] = test system: T3, ERK8; conditions: concentration: 1 μM, replicates: in singlicate, n = 1
# T3 construct: gene MAPK15
# [4] = test system: ERN1; conditions: concentration: 1 μM, replicates: in singlicate; n = 1
# [5] = test system: T4, FAK; conditions: concentration: 1 μM, replicates: in singlicate; n = 1
# T4 construct: gene PTK2
# [6] = test system: FER; conditions: concentration: 1 μM, replicates: in singlicate, n = 1
# [7] = test system: FES; conditions: concentration: 1 μM, replicates: in singlicate, n = 1
# [8] = test system: FGFR1; conditions: concentration: 1 μM, replicates: in singlicate; n = 1
# [9] = test system: FGFR2; conditions: concentration: 1 μM, replicates: in singlicate; n = 1
# [10] = test system: FGFR3; conditions: concentration: 1 μM, replicates: in singlicate, n = 1
# [11] = test system: FGFR4; conditions: concentration: 1 μM, replicates: in singlicate; n = 1
# [12] = test system: FGR; conditions: concentration: 1 μM, replicates: in singlicate, n = 1
# [13] = test system: FLT1; conditions: concentration: 1 μM, replicates: in singlicate, n = 1
# [14] = test system: FLT3-autoinhibited; conditions: concentration: 1 μM, replicates: in singlicate, n = 1
# [15] = test system: FLT3; conditions: concentration: 1 μM, replicates: in singlicate, n = 1
# [16] = test system: FLT4; conditions: concentration: 1 μM, replicates: in singlicate; n = 1
# [17] = test system: FRK; conditions: concentration: 1 μM, replicates: in singlicate, n = 1
# [18] = test system: FYN; conditions: concentration: 1 μM, replicates: in singlicate, n = 1
# [19] = test system: GAK; conditions: concentration: 1 μM, replicates: in singlicate, n = 1
# [20] = test system: T5, GCN2(Kin.Dom.2,S808G); conditions: concentration: 1 μM, replicates: in singlicate, n = 1
# T5 construct: gene EIF2AK4
# 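Note: KINOMEscan kinase panel screen.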
smiles,measurement,setting,value
COc1ccc(NC(=O)Nc2ccc(C)c(-c3ccc(C(=O)Nc4ccncc4)cc3)c2)cc1 [GSK1398475],%Inh,[1],0%
same,%Inh,[2],0%
same,%Inh,[3],0%
same,%Inh,[4],0%
same,%Inh,[5],0%
same,%Inh,[6],5%
same,%Inh,[7],2%
same,%Inh,[8],0%
same,%Inh,[9],0%
same,%Inh,[10],11%
same,%Inh,[11],5%
same,%Inh,[12],27%
same,%Inh,[13],26%
same,%Inh,[14],0%
same,%Inh,[15],85%
same,%Inh,[16],15%
same,%Inh,[17],23%
same,%Inh,[18],41%
same,%Inh,[19],0%
same,%Inh,[20],0%
COc1ccc(Nc2nccc(N3CCC(NC(=O)Nc4ccc5c(c4)OCO5)C3)n2)cc1 (stereo not shown) [GSK1379745],%Inh,[1],0%
same,%Inh,[2],0%
same,%Inh,[3],48%
same,%Inh,[4],0%
same,%Inh,[5],1%
same,%Inh,[6],33%
same,%Inh,[7],18%
same,%Inh,[8],9%
same,%Inh,[9],1%
same,%Inh,[10],32%
same,%Inh,[11],4%
same,%Inh,[12],28%
same,%Inh,[13],37%
same,%Inh,[14],0%
same,%Inh,[15],45%
same,%Inh,[16],12%
same,%Inh,[17],14%
same,%Inh,[18],3%
same,%Inh,[19],11%
same,%Inh,[20],2%
Nc1nccc2scc(-c3ccc4c(c3)CCN4C(=O)Cc3cc(F)ccc3F)c12 [GSK2587663],%Inh,[1],0%
same,%Inh,[2],0%
same,%Inh,[3],14%
same,%Inh,[4],2%
same,%Inh,[5],0%
same,%Inh,[6],26%
same,%Inh,[7],18%
same,%Inh,[8],0%
same,%Inh,[9],1%
same,%Inh,[10],9%
same,%Inh,[11],7%
same,%Inh,[12],40%
same,%Inh,[13],37%
same,%Inh,[14],0%
same,%Inh,[15],0%
same,%Inh,[16],0%
same,%Inh,[17],11%
same,%Inh,[18],12%
same,%Inh,[19],0%
same,%Inh,[20],13%
COc1ccc(-c2nc3n(c2-c2ccncc2)CCC3)cc1 [SKF-104493],%Inh,[1],0%
same,%Inh,[2],0%
same,%Inh,[3]; 1 µM,6% and 11%
same,%Inh,[4],0%
same,%Inh,[5],0%
same,%Inh,[6]; 1 µM,0% and 33%
same,%Inh,[7]; 1 µM,10% and 0%
same,%Inh,[8],0%
same,%Inh,[9],0%
same,%Inh,[10]; 1 µM,0% and 9%
same,%Inh,[11],8%
same,%Inh,[12]; 1 µM,19% and 8%
same,%Inh,[13]; 1 µM,6% and 11%
same,%Inh,[14]; 1 µM,22% and 0%
same,%Inh,[15]; 1 µM,9% and 0%
same,%Inh,[16],0%
same,%Inh,[17]; 1 µM,5% and 0%
same,%Inh,[18]; 1 µM,0% and 28%
same,%Inh,[19]; 1 µM,13% and 41%
same,%Inh,[20]; 1 µM,27% and 0%
C[C@@H]1CCN(C(=O)CO)C[C@@H]1N(C)c1ncnc2[nH]ccc12,%Inh,[1],19%
same,%Inh,[2],0%
same,%Inh,[3],9%
same,%Inh,[4],0%
same,%Inh,[5],0%
same,%Inh,[6],8%
same,%Inh,[7],0%
same,%Inh,[8],12%
same,%Inh,[9],7%
same,%Inh,[10],0%
same,%Inh,[11],0%
same,%Inh,[12],0%
same,%Inh,[13],0%
same,%Inh,[14],0%
same,%Inh,[15],0%
same,%Inh,[16],0%
same,%Inh,[17],3%
same,%Inh,[18],0%
same,%Inh,[19],0%
same,%Inh,[20],7%
CC(C)N1CCC(n2cnc(-c3ccc(F)cc3)c2-c2ccnc(N)n2)CC1 [SB-223132],%Inh,[1],0%
same,%Inh,[2],0%
same,%Inh,[3],4%
same,%Inh,[4],0%
same,%Inh,[5],16%
same,%Inh,[6],8%
same,%Inh,[7],0%
same,%Inh,[8],22%
same,%Inh,[9],10%
same,%Inh,[10],21%
same,%Inh,[11],0%
same,%Inh,[12],16%
same,%Inh,[13],0%
same,%Inh,[14],0%
same,%Inh,[15],0%
same,%Inh,[16],0%
same,%Inh,[17],1%
same,%Inh,[18],0%
same,%Inh,[19],2%
same,%Inh,[20],0%
FC(F)(F)c1ccc(-c2cc(-c3c[nH]nc3-c3ccccn3)ccn2)cc1 [GW599550],%Inh,[1],0%
same,%Inh,[2],0%
same,%Inh,[3],0%
same,%Inh,[4],0%
same,%Inh,[5],0%
same,%Inh,[6],32%
same,%Inh,[7],0%
same,%Inh,[8],5%
same,%Inh,[9],0%
same,%Inh,[10],4%
same,%Inh,[11],0%
same,%Inh,[12],14%
same,%Inh,[13],20%
same,%Inh,[14],0%
same,%Inh,[15],0%
same,%Inh,[16],17%
same,%Inh,[17],0%
same,%Inh,[18],38%
same,%Inh,[19],46%
same,%Inh,[20],0%
Cc1ccc(C)c(NC(=O)NCCNc2ccnc(Nc3ccc(F)cc3)n2)c1 [GSK1379878],%Inh,[1],17%
same,%Inh,[2],98.4%
same,%Inh,[3],0%
same,%Inh,[4],0%
same,%Inh,[5],0%
same,%Inh,[6],17%
same,%Inh,[7],0%
same,%Inh,[8],0%
same,%Inh,[9],14%
same,%Inh,[10],0%
same,%Inh,[11],0%
same,%Inh,[12],4%
same,%Inh,[13],24%
same,%Inh,[14],0%
same,%Inh,[15],0%
same,%Inh,[16],0%
same,%Inh,[17],0%
same,%Inh,[18],0%
same,%Inh,[19],0%
same,%Inh,[20],0%
